According to PubChem BioAssay AID1626 (SRMLSC, 2009):
Among all 220,000 compounds or so, about 2,000 (0.91%) were called active. Roughly 2% stayed inconclusive and do not appear here. Only a sample is shown. Results with a measured potency or affinity are listed apart. A number with no mark means an inactive call. Rule as the data show it: inconclusive = inhibition above about 80% without an active follow-up result; inactive = below that; test concentration not stated here.

Test: M. tuberculosis H37Rv growth inhibitors, H37Rv strain (AID 1626);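 also: bacteria incubated seven days before Alamar blue readout; 0% = bacteria only wells and 100% = bacteria with antibiotic wells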
Conditions: stronger effect = higher value, concentration not given here

Row | SMILES | inhibition [%]
1 | CCC1CSC(Nc2ccc(C(=O)/C=C/c3ccc(OC)c(OC)c3)cc2)=N1 (stereo unspecified) | 44.8
2 | CCCc1cc(=O)[nH]c(SCc2ccc(F)cc2)n1 | -1.85
3 | COc1cccc(NC(=O)N2CCCc3ccccc32)c1 | 15
4 | COc1cccc2sc(N(CCCN(C)C)C(=O)c3sc4ccccc4c3Cl)nc12 | 1.6
5 | COc1cccc2sc(N(CCCN(C)C)C(=O)COc3ccc(Cl)cc3)nc12 | -2.48
6 | Cc1cccc(C(=O)Nc2ccccc2C(=O)OCC(=O)Nc2ccc(C#N)cc2)c1 | 45
7 | CCNC(=O)COC(=O)CNC(=O)c1cc(Cl)cc([N+](=O)[O-])c1 | -10
8 | O=C(Oc1ccc(Cl)c2cccnc12)N1CCCCC1 | 4.79
9 | CN(C)C(=O)Oc1ccc(Cl)c2cccnc12 | -4.68
10 | CCCC(=O)Nc1ccc(NC(=O)c2ccccc2Cl)nc1 | 7.45
11 | O=C(N/N=C/C=C\c1ccc([N+](=O)[O-])cc1)c1cccnc1 | -15.7
12 | Cc1ccc(S(=O)(=O)Oc2ccc3c(c2)O/C(=C\c2cccnc2)C3=O)cc1 | -0.74
13 | CS(=O)(=O)Oc1ccc2c(c1)O/C(=C\c1cccnc1)C2=O | -6.08
14 | O=C1/C(=C/c2ccncc2)Oc2cc(OS(=O)(=O)c3ccccc3)ccc21 | 21.6
15 | O=C1/C(=C/c2cccnc2)Oc2cc(OS(=O)(=O)c3ccc(Cl)cc3)ccc21 | 13.6
16 | Cc1ccc2[nH]cc(C(=O)CN3CCOCC3)c2c1 | -4.26
17 | COc1ccc(C2C3=C(CCCC3=O)Nc3n[nH]c(C)c32)cc1OC (stereo unspecified) | -5.11
18 | CCOC(=O)CSc1nnc(CNc2cccc(Cl)c2)n1-c1ccccc1 | 5.48
19 | N#Cc1nc(-c2ccc(OCc3ccccc3)cc2)oc1NCCCn1ccnc1 | 4.85
20 | N#Cc1nc(-c2ccc(OCc3ccc(Cl)cc3)cc2)oc1NCCCn1ccnc1 | -1.04
21 | Cc1cccc(C)c1Nc1nnc(SCc2cn3cccc(C)c3n2)s1 | -7.42
22 | COc1ccc(-c2cc(=Nc3ccccc3)c3cc(C)ccc3o2)cc1 | 17.7
23 | COc1ccc(-c2cc(=Nc3ccc(C)cc3)c3ccccc3o2)cc1 | 12.8
24 | O=C(CNC(=O)c1ccco1)Nc1ccc(S(=O)(=O)N2CCCC2)cc1 | -5.82

Row | SMILES | inhibition [%]
25 | Cc1ccc2nc(N(CCCN(C)C)C(=O)CCc3ccccc3)sc2c1 | 9.45
26 | CN(C)CCCN(C(=O)CCc1ccccc1)c1nc2ccc(F)cc2s1 | 7.03
27 | O=C1NC(c2ccccc2)=NC1(NS(=O)(=O)c1ccc(Cl)cc1)C(F)(F)F (stereo unspecified) | 7.08
28 | O=C(c1cccs1)c1coc2ccc(O)cc12 | 51
29 | COc1ccc(OC)c(C(=O)c2coc3ccc(O)cc23)c1 | -1.33
30 | O=C(c1ccc(Cl)cc1)c1coc2ccc(O)cc12 | -6.06
31 | O=C(c1coc2ccc(O)c(CN3CCOCC3)c12)C1CC1 | 4.13
32 | CN1CC(=O)N(CC(=O)Nc2ccc(F)cc2)c2ccccc2C1=O | -5.02
33 | COc1ccc(C(=O)Nn2c(CCC(=O)O)ccc2-c2ccc(C)cc2)cc1OC | -3.08
34 | Cc1cccc(N2CCN(C(=O)N3CCOCC3)CC2)c1C | -3.5
35 | Cc1nn(C)c(C(=O)NNC(=S)NC2CCCCC2)c1Br | 10.2
36 | Cc1ccc(NC(=O)COC(=O)CCNS(=O)(=O)c2ccc(C)c(C)c2)cc1 | -0.05
37 | CCCOc1cc(N(CC)CC)ccc1/C=C(/C#N)c1nc2ccc(C)cc2[nH]1 | 61.6
38 | CCN(CC)c1ccc(/C=C(/C#N)c2nc3ccc(C)cc3[nH]2)c(OC(C)C)c1 | 16.2
39 | FC(F)(F)c1ccc(CN2C[C@@H]3C(c4ccccc4)C4(c5cccnc5)CC3(C4)[C@H]2c2ccccc2)cc1 (stereo partly specified) | 20.3
40 | COc1ccccc1S(=O)(=O)CC(O)COc1ccc(C#N)cc1 (stereo unspecified) | -1.05
41 | Cc1nccn1CC(=O)N/N=C/c1c[nH]c2ccccc12 | 3.79
42 | O=C(CCN1c2ccccc2Sc2ccccc21)Oc1ccccc1 | 22.8
43 | COC(=O)c1ccc(OC(=O)CCN2c3ccccc3Sc3ccccc32)cc1 | 1.13
44 | CSCCC(NC(=O)c1ccccc1)c1nc(-c2ccccc2)no1 (stereo unspecified) | 2.56
45 | CCOc1cc(Br)ccc1S(=O)(=O)N1CCC(C(N)=O)CC1 | -1.13
46 | Cc1cccc(N=Nc2c(C)c(C#N)c(O)[nH]c2=O)c1 | -1.05
47 | CCOC(=O)c1ccc(N=Nc2c(C)c(C#N)c(O)[nH]c2=O)cc1 | 86.6
48 | Cc1ccc(C)c2[nH]c(=O)c(CN(CC3CCCO3)C(=S)NCc3ccco3)cc12 (stereo unspecified) | 1.36

Row | SMILES | inhibition [%]
49 | c1ccc(COc2ccc(CNn3cnnc3)cc2)cc1 | -2.39
50 | COc1cccc(-c2nc(Oc3cccc(C)c3C)c3ccccc3n2)c1O | -7.68
51 | Cc1nc(SCC(=O)NCc2ccccc2)c2oc3ccccc3c2n1 | -1.12
52 | CCOC(=O)N1C2=NC(C(=O)OC)=C(C(=O)OC)[C@@H]3N(Cc4ccccc4)c4ccccc4[C@]23C[C@H]1C(=O)OC | -6.13
53 | O=C(c1cn(-c2ccc(Cl)c(Cl)c2)nn1)C1CC1 | 12.8
54 | CN1CCN(c2ccc(C(=O)c3ccc(F)cc3)cc2)CC1 | 1.19
55 | Cc1ccc(C(=O)c2cn(-c3ccc(F)c(Cl)c3)nn2)cc1 | 0.59
56 | Cc1ccc(-n2cnnn2)cc1Cl | -4.47
57 | Cc1c(-n2c(O)c(C3=c4ccccc4=NC3=O)sc2=O)c(=O)n(-c2ccccc2)n1C | 1.59
58 | N/C(=N\OC(=O)c1cc(Cl)ccc1Cl)c1ccncc1 | -3.7
59 | CS(=O)(=O)N(Cc1ccc(Cl)cc1)c1ccc(C(=O)N/N=C/c2cc3ccccc3nc2Cl)cc1 | -6.17
60 | Cc1ccc(-n2nnnc2SCC(=O)Nc2sccc2C#N)cc1 | 0.42
61 | O=C(CN1C(=O)CCC1=O)NCC12CC3CC(CC(C3)C1)C2 | 0.8
62 | Cc1ccc(N/C=C(\C#N)c2ccc(OCCCF)cc2)cc1 | 7.98
63 | COc1ccc(NC(=O)c2c(Cl)nc3ccccn23)cc1 | -0.46
64 | Cc1nc2ccccn2c1C(=O)NCc1cccnc1 | -10.5
65 | CC(C)(C)c1ccc(C(=O)OCCNC(=O)c2c(Cl)nc3ccccn23)cc1 | -10.6
66 | CCC(CC)NC(=O)c1cc2c(C)nn(Cc3ccccc3Cl)c2s1 | -6.17
67 | Cc1nc2ccccn2c1C(=O)N/N=C/c1ccc2c(c1)OCO2 | 1.58
68 | O=C(NCc1ccc2c(c1)OCO2)c1cnc2ccccn2c1=O | -8.83
69 | CCNC(=O)c1c(C)nc2ccccn12 | -9.74
70 | Cc1nn(Cc2ccccc2Cl)c2sc(C(=O)NC(C)(C)C)cc12 | 7.48
71 | COCCn1c(=O)[nH]c2cc(C(=O)NCC3CCCO3)ccc2c1=O (stereo unspecified) | -10.7
72 | COc1cc(C2NC(=O)NC(C)=C2C(C)=O)ccc1O (stereo unspecified) | 5.67

Row | SMILES | inhibition [%]
73 | COC(=O)c1ccccc1NC(=O)NCc1cccnc1 | 2.42
74 | CCCC(C)C(=O)Nc1ccc(Cl)cc1Cl (stereo unspecified) | -6.12
75 | Cc1ccc(NC(=O)CC(=O)NCCN2CCOCC2)cc1 | -6.87
76 | CC(=O)c1ccc(OC(C)C)c(CSC(=N)N)c1 | -9.08
77 | COc1ccccc1NS(=O)(=O)c1cccc(NC(=S)NCCN2CCOCC2)c1 | -2.29
78 | Cc1ccc2nc3c(c(Nc4ccc5c(c4)OCCO5)c2c1)CCC3 | 59.8
79 | c1ccc2c(Nc3ccc4c(c3)OCCO4)c3c(nc2c1)CCC3 | 21.9
80 | CSc1snc(SCC(N)=O)c1C#N | -4.47
81 | N#Cc1c(SCC(N)=O)nsc1SCc1ccc(Cl)cc1 | -0.48
82 | C/C=C/C(=O)OCC(=O)Nc1cccc(Br)c1 | -3.94
83 | COc1ccc(NC(=O)C(C)Sc2nnc3c4c(nc(-c5ccc(OC)cc5)n23)CC(C)(C)OC4)cc1 (stereo unspecified) | 4.37
84 | CC(C)CNC(=S)N1CCN(Cc2ccc3c(c2)OCO3)CC1 | -8.68
85 | CCC(=O)Nc1ccc(NC(=O)c2cc3ccccc3o2)cc1 | 8.98
86 | COc1ccc(NC(=O)c2cc3ccccc3o2)cc1 | 8.56
87 | CCC1C(=O)N=C(SCC(=O)Nc2ccc(C(=O)OC)cc2)NC1=O (stereo unspecified) | 8.73
88 | COc1ccccc1NC(=O)c1ccc(NC(=O)c2cc3c(s2)CCC3)cc1 | 0.63
89 | CCOC(=O)c1ccc(NC(=O)CNC(=O)c2ccccc2)cc1 | 0.26
90 | Cc1ccc(NC(=O)c2cc3c(s2)CCCC3)cc1 | -5.85
91 | CCC1C(=O)N=C(SCC(=O)Nc2ccccc2)NC1=O (stereo unspecified) | -8
92 | CCOC(=O)c1ccc(NC(=O)Nc2ccc(F)cc2)cc1 | -14.9
93 | COc1cccc(/C=N/NC(=O)CN(CCc2ccccc2)S(=O)(=O)c2ccc(NC(C)=O)cc2)c1 | 0.86
94 | COc1ccc(/C=N/NC(=O)c2cccnc2)cc1CN1CCc2cc(OC)c(OC)cc2C1C (stereo unspecified) | 1.27
95 | Cc1cc(C)n2nc(C(=O)OCC(=O)c3cc(C)n(CC4CCCO4)c3C)nc2n1 (stereo unspecified) | -11.1
96 | CC(=O)c1ccc(NC(=O)N2C3CCC2CC(O)(c2cccnc2)C3)cc1 (stereo unspecified) | -0.55
